Hedgehog inh – Hedgehog pathway signaling inhibitors, primary screen, luminescence, Shh-LIGHT2 cells, Gli-luciferase. Shh-LIGHT2 Gli-luciferase reporter, 30 h. inhibition, % (concentration not given with the values). 22,000 tested, 2.1% active. AID 2313, 2010;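 active = mean inhibition across valid replicates above about 65%, limit read from the data; inconclusive = mean under the limit, yet half or more replicates past it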;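 also: pathway switched on by Shh-conditioned medium diluted 1 in 25 in low serum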
MITF inh – inhibitors of MITF, primary screen, MITF inhibitor project, cell-based, luminescence | 37,000 tested, 0.28% active | inhibition, % (test concentration not listed) | TRPM1 promoter luciferase, 24 h; in the data active = inhibition above about 85%; inconclusive = no clear call, values can overlap the other calls; inactive = below about 68%;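 also: human melanocyte line stably carrying TRPM1 promoter luciferase reporter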
NOMO-1 viab – NOMO-1 AML cell viability reduction, primary screen, STK33 inhibitor project, CellTiter-Glo luminescence; NOMO-1 AML viability, 72 h; inhibition, % (concentration not given with the values); 37,000 tested, 7.5% active; AID 2330, 2010; in the data active = inhibition above about 80%; inconclusive = no clear call, values can overlap the other calls
PD-1 reverse act – activators reversing PD-1 mediated T-cell inhibition, primary screen, luminescence, primary human CD4 T cells, PD-L1 beads; activation, % (concentration not given with the values); CellTiter-Glo 96 h; 29,000 tested, under 10 active; call rule not given here;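 also: 0% = median vehicle wells and 100% = positive control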
Numbers without * were called inactive. The list is not random: actives were taken first. Their share in the collection is about 8.1%.

Results for C[C@@H]1CN([C@H](C)CO)C(=O)c2cccc(NC(=O)Nc3ccc(C(F)(F)F)cc3)c2O[C@H]1CN(C)Cc1ccccc1 ?
Hedgehog inh: -4; MITF inh: 33; NOMO-1 viab: 101*; PD-1 reverse act: -7

How did C[C@H](CO)N1C[C@H](C)[C@@H](CN(C)Cc2ccc(Cl)c(Cl)c2)Oc2ccc(NC(=O)Nc3ccc(C(F)(F)F)cc3)cc2C1=O do in these assays?
Hedgehog inh: -15; MITF inh: -3; NOMO-1 viab: 65

How did C[C@@H]1CN([C@@H](C)CO)C(=O)c2cc(NC(=O)Nc3ccc(F)cc3)ccc2O[C@@H]1CN(C)Cc1ccc(-c2ccccc2)cc1 do in these assays?
Hedgehog inh: 18; MITF inh: 12; NOMO-1 viab: 115*; PD-1 reverse act: -1

Results for CCOC(=O)c1nonc1N ?
Hedgehog inh: -7; MITF inh: -12; NOMO-1 viab: -16; PD-1 reverse act: 0

What do the screens show for `CSc1ccc(C(Nc2cc(C)ccn2)c2ccc3ccc(C)nc3c2O)cc1` (centres undefined)?
MITF inh: 35; NOMO-1 viab: 40

How did C[C@@H]1CN([C@@H](C)CO)C(=O)c2cccc(NC(=O)c3ccc(-c4nccs4)cc3)c2O[C@H]1CN(C)Cc1ccc(C(=O)Nc2ccccc2N)cc1 do in these assays?
MITF inh: 38; NOMO-1 viab: 126*; PD-1 reverse act: -1

Results for C[C@H](CO)N1C[C@H](C)[C@H](CN(C)C(=O)Nc2cccc3ccccc23)Oc2c(NC(=O)Nc3ccc(C(F)(F)F)cc3)cccc2C1=O ?
Hedgehog inh: -8; MITF inh: 35; NOMO-1 viab: 77

Results for COc1ccc(-c2oc3c(OC)c(OC)c(OC)c(O)c3c(=O)c2OC)cc1OC ?
Hedgehog inh: 24; MITF inh: -21; NOMO-1 viab: 107*; PD-1 reverse act: -4

What do the screens show for `C=CS(=O)(=O)c1ccc(OC)c(N)c1`?
Hedgehog inh: 83*; MITF inh: 58; NOMO-1 viab: 120*; PD-1 reverse act: -33

Results for CC(=O)NC1=NN(C(C)=O)C(C)(CS(=O)(=O)c2ccc(C)cc2)S1 (centres undefined) ?
MITF inh: 12; NOMO-1 viab: -12; PD-1 reverse act: 1

What do the screens show for `C[C@H](CO)N1C[C@H](C)[C@@H](CN(C)C(=O)Nc2cccc3ccccc23)Oc2c(NC(=O)Nc3ccc(C(F)(F)F)cc3)cccc2C1=O`?
Hedgehog inh: -26; MITF inh: 13; NOMO-1 viab: 117*; PD-1 reverse act: -4

Results for O=C(c1ccccc1)N(c1ccccc1)c1ccccc1 ?
Hedgehog inh: 50; MITF inh: 13; NOMO-1 viab: 39; PD-1 reverse act: -1

Results for C[C@@H]1CN([C@H](C)CO)C(=O)c2cccc(NC(=O)NC3CCCCC3)c2O[C@@H]1CN(C)Cc1ccc(-c2ccccc2)cc1 ?
Hedgehog inh: -17; MITF inh: 10; NOMO-1 viab: 37; PD-1 reverse act: 1

What do the screens show for `C[C@@H]1CN([C@@H](C)CO)C(=O)Cc2cc(NC(=O)Nc3ccc4c(c3)OCO4)ccc2O[C@@H]1CN(C)Cc1ccc(C(F)(F)F)cc1`?
Hedgehog inh: -14; MITF inh: 1; NOMO-1 viab: 95*; PD-1 reverse act: 0

What do the screens show for `C[C@@H]1CN([C@@H](C)CO)C(=O)c2cccc(NC(=O)Nc3ccc(F)cc3)c2O[C@H]1CN(C)Cc1ccc2c(c1)OCO2`?
Hedgehog inh: -34; MITF inh: 38; NOMO-1 viab: 113*; PD-1 reverse act: -7

Results for Cc1ccc(S(=O)(=O)N(C)C[C@H]2Oc3ccc(NC(=O)Nc4ccc(C(F)(F)F)cc4)cc3CC(=O)N([C@@H](C)CO)C[C@@H]2C)cc1 ?
Hedgehog inh: -2; MITF inh: 16; NOMO-1 viab: 26; PD-1 reverse act: 0

Results for C[C@H]1CN([C@@H](C)CO)C(=O)Cc2cc(NS(=O)(=O)c3ccc(Cl)cc3)ccc2O[C@H]1CN(C)Cc1ccc2c(c1)OCO2 ?
Hedgehog inh: 27; MITF inh: -14; NOMO-1 viab: 29

How did C[C@H]1CN([C@@H](C)CO)C(=O)c2cccc(NC(=O)Nc3cccc4ccccc34)c2O[C@H]1CN(C)C(=O)Nc1ccc(C(F)(F)F)cc1 do in these assays?
Hedgehog inh: 21; MITF inh: 47; NOMO-1 viab: 109*; PD-1 reverse act: -6

Results for O=C(COc1ccc(Cl)cc1Cl)Nc1ccc2oc(-c3ccncc3)nc2c1 ?
MITF inh: -30; NOMO-1 viab: -5; PD-1 reverse act: 3

Results for NC(=O)NC(=O)Cc1ccccc1 ?
Hedgehog inh: 3; MITF inh: -11; NOMO-1 viab: 27

Results for C=C(C(=O)O[C@H]1C/C=C(/C)C[C@H](O)[C@H]2[C@H](C)C(=O)O[C@@H]2/C=C\1C)[C@@H]1CCC(=C)[C@@H]2C[C@H](O[C@@H]3O[C@H](CO)[C@@H](O)[C@H](O)[C@H]3O)C(=C)[C@@H]2C1 ?
Hedgehog inh: 13; MITF inh: 14; NOMO-1 viab: 118*; PD-1 reverse act: -2

How did COc1ccc(OC)c(N/C=C(\C#N)c2nc(-c3cc4ccccc4oc3=O)cs2)c1 do in these assays?
Hedgehog inh: -25; MITF inh: -10; NOMO-1 viab: 41; PD-1 reverse act: -1

Results for O=C(Cn1c2ccccc2n2nc(-c3cccs3)nc12)c1ccc(Cl)cc1 ?
MITF inh: 7; NOMO-1 viab: 115*; PD-1 reverse act: -14

Results for O=C(Cn1c2ccccc2n2nc(-c3ccco3)nc12)c1ccccc1 ?
MITF inh: 20; NOMO-1 viab: 21; PD-1 reverse act: -2

How did Cc1cc(=O)[nH]c(SCC(=O)c2cc(C(C)(C)C)c(O)c(C(C)(C)C)c2)n1 do in these assays?
MITF inh: 29; NOMO-1 viab: 17

How did C[C@H](CO)N1C[C@H](C)[C@H](CN(C)Cc2ccncc2)Oc2ccc(NC(=O)Nc3ccccc3)cc2C1=O do in these assays?
Hedgehog inh: -19; MITF inh: 4; NOMO-1 viab: 97*; PD-1 reverse act: 0

What do the screens show for `C[C@@H]1CN([C@H](C)CO)C(=O)c2cc(NS(=O)(=O)c3ccc(F)cc3)ccc2O[C@H]1CN(C)Cc1ccc(C(F)(F)F)cc1`?
MITF inh: 6; NOMO-1 viab: 81*; PD-1 reverse act: -2

How did CCC(C)/C=C(C)/C=C/C1=CC2=C(Cl)C(=O)C(C)(OC(C)=O)C(=O)C2=CN1CCCC(=O)O (centres undefined) do in these assays?
Hedgehog inh: 1; MITF inh: 9; NOMO-1 viab: 101*; PD-1 reverse act: 0

What do the screens show for `C[C@H]1CN([C@@H](C)CO)C(=O)c2cc(NC(=O)Nc3ccc(C(F)(F)F)cc3)ccc2O[C@@H]1CN(C)S(=O)(=O)c1ccc(Cl)cc1`?
Hedgehog inh: 47; MITF inh: 21; NOMO-1 viab: 121*; PD-1 reverse act: -1

How did C=C(C)C1CCC2(C(=O)O)CCC3(C)C(CCC4C5(C)C(C=O)C(O)C(C)(CO)C5CCC43C)C12 (centres undefined) do in these assays?
Hedgehog inh: 9; MITF inh: 15; NOMO-1 viab: 17; PD-1 reverse act: 1

What do the screens show for `C[C@@H]1CN([C@@H](C)CO)C(=O)c2cccc(NC(=O)Nc3ccc(C(F)(F)F)cc3)c2O[C@H]1CN(C)C(=O)Nc1cccc2ccccc12`?
Hedgehog inh: -150; MITF inh: 40; NOMO-1 viab: 106*; PD-1 reverse act: -4

How did Oc1c(C(Nc2ccccn2)c2c(F)cccc2Cl)cc(Cl)c2cccnc12 (centres undefined) do in these assays?
MITF inh: 67; NOMO-1 viab: 108*

Assay outcomes (PubChem BioAssay)
